Compounds with a hit are over-represented: about 9.4% of the library has one in this group of screens.
NPC1 promoter act = NPC1 promoter activation. Huh7 NPC1 promoter luciferase reporter, 24 h. AID 485313. 320,000 tested, 2.4% active. Potency, µM (series often up to 9.22 µM), most hits filed as activators; further: nearly all actives have a fitted effect of over 60% in size
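In 1536-well qHTS, Huh7 cells harboring an NPC1 promoter–luciferase construct received compound for 24 h; activation was quantified by luminescence following luciferase reagent addition.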
SMN2 splice enh = enhancers of SMN2 splice variant expression; HEK293 SMN2-luciferase splicing reporter, luminescence, 30-36 h; Potency, µM (doses to about 46.1 µM), usual class: activators; 210,000 tested, 2.8% active; AID 1458; further: nearly all actives have a fitted effect of over 55% in size
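HEK293 cells carry an SMN2 minigene-luciferase reporter in which exon 7 inclusion puts luciferase in frame. Cells were seeded at 2000 cells/well, attached for 10-12 hours, then exposed to compounds for 30-36 hours at 37C before ONE-Glo luminescence.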
ELG1 genotoxic = inducers of genotoxicity in HEK293T ELG1-luciferase cells; Potency, µM (highest dose often 46 µM), most hits filed as activators; HEK293T ELG1-luciferase reporter, luminescence, 16 h; 330,000 tested, 1.3% active; further: nearly all actives have a fitted effect of over 60% in size
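Screening used a luciferase reporter fused to human ELG1 in HEK293T cells. Luminescence was read on a CCD plate imager after 16 hr exposure and 30 min ONE-Glo incubation.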
FLuc modulator = counter-screen for miR-21 project: firefly luciferase inhibitors or activators; Potency, µM (highest dose often 57.5 µM), actives largely listed as inhibitors; purified FLuc, Km substrates, luminescence inhibition; AID 588342; 360,000 tested, 6.9% active; further: nearly all actives have a fitted effect of over 55% in size
Target sequence (P08659 whole entry, looked up): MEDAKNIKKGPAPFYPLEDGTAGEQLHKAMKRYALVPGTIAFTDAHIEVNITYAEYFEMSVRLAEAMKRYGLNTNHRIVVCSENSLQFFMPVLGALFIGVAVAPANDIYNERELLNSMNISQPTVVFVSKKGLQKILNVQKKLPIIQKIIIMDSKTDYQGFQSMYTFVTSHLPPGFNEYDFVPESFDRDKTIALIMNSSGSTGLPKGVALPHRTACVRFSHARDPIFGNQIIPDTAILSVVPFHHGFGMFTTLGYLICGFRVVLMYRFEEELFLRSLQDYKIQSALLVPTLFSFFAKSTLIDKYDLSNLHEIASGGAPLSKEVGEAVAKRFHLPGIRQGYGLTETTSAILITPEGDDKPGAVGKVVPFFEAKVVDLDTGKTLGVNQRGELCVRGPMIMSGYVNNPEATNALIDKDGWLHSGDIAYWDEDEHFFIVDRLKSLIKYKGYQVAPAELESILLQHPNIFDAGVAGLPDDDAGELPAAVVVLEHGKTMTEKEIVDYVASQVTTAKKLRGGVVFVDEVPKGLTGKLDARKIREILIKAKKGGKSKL
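Purified P. pyralis luciferase (10nM final) with 10uM D-luciferin and 10uM ATP (Km levels) in 50mM Tris acetate pH 7.5, 10mM Mg acetate, 0.01% Tween-20, 0.05% BSA; qHTS 6-point titration, ~60 µM downward; luminescence read.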
Rab9 prom act = activates the Rab9 promoter; Huh7 Rab9 promoter-luciferase reporter, luminescence, 24 h; Potency, µM (top dose mostly 9.22 µM), actives largely listed as activators; 320,000 tested, 2.8% active; further: nearly all actives have a fitted effect of over 60% in size
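Quantitative HTS format; Huh7 Rab9-luciferase reporter cells (1500/well) receive compound 2 h post-plating, incubate 24 h at 37 °C, then get luciferase reagent for 10 min before luminescence reading.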
ELG1 DNA repair = ELG1-dependent DNA repair inhibition. 330,000 tested, 2.3% active. Potency, µM (titrated, usually from 46.1 µM), usual class: inhibitors. HEK293T ELG1-luciferase reporter, luminescence, 16 h; DNA damage induced by 5-fluorouridine. AID 504467; further: nearly all actives have a fitted effect of over 55% in size
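Cells (2,000 per well) received 5-fluorouridine plus test compound or DMSO and were incubated 16 hr at 37 °C, 5% CO2. Luciferase activity was read by luminescence 30 min after ONE-Glo addition; signal suppression marked inhibition of damage-induced ELG1 function.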
Of the large screens only hits and unclear results are named; the others gave an inactive call. The call rests on the fitted dose curve; in most records, active means well fitted curve in the direction sought with a large enough effect; inconclusive means small, poorly fitted or top-dose-only effect, or another doubt; inactive means no such curve, though single readings can be large; an effect the other way counts as inactive or inconclusive.

Cc1cc(C)c2nc(N3CCCC(C(=O)NCCCN4CCOCC4)C3)sc2c1 (stereo not given)	SMN2 splice enh 14µM, FLuc modulator inconclusive, Rab9 prom act inconclusive, ELG1 DNA repair inconclusive
N=C(N)SC(c1ccccc1)c1ccccc1	none (no result: NPC1 promoter act, ELG1 genotoxic, FLuc modulator, Rab9 prom act, ELG1 DNA repair)
Cc1oncc1-c1cn2ccccc2n1	ELG1 DNA repair inconclusive
CCn1ccc(C(=O)Nc2ccc3c(c2)CCC3)n1	NPC1 promoter act 1µM, ELG1 genotoxic inconclusive, FLuc modulator 3.01µM, Rab9 prom act 1µM, ELG1 DNA repair inconclusive (no result: SMN2 splice enh)
CCOc1ccc(/C=C2/Sc3ccc(C(=O)N4CCOCC4)cc3N(C)C2=O)cc1OC	ELG1 DNA repair 8.2µM (no result: SMN2 splice enh)
O=c1c2ccccc2nc(-c2ccco2)n1-c1nc2ccccc2s1	FLuc modulator 15µM
COc1ccc(NC(=O)c2c(NC(=O)C(F)(F)F)sc3c2CCCCC3)cc1	FLuc modulator 13µM (no result: NPC1 promoter act, ELG1 genotoxic, Rab9 prom act, ELG1 DNA repair)
CN(C(=O)c1cc2nc(-c3ccc4c(c3)OCO4)cc(C(F)(F)F)n2n1)c1ccc(OC(F)(F)F)cc1	none (no result: NPC1 promoter act, ELG1 genotoxic, Rab9 prom act, ELG1 DNA repair)
Cc1ccc(-c2nc(N/N=C/c3cccnc3)c3ccccc3n2)cc1	NPC1 promoter act inconclusive, SMN2 splice enh inconclusive, ELG1 genotoxic inconclusive, FLuc modulator 0.12µM, Rab9 prom act 3.5µM, ELG1 DNA repair inconclusive
CC(C)CC(=O)Nc1ccc2ccccc2c1	SMN2 splice enh inconclusive, Rab9 prom act inconclusive, ELG1 DNA repair inconclusive
CCn1ncc(Br)c1C(=O)Nc1sc2c(c1C(N)=O)CCC2	none
O=C(CSc1nnc2ccc3ccccc3n12)c1ccc(F)cc1	FLuc modulator 6.75µM, Rab9 prom act inconclusive (no result: SMN2 splice enh, ELG1 genotoxic, ELG1 DNA repair)
CC(C)C[C@@H](CC(=O)N[C@@H](CCCN)CC(=O)N[C@@H]1CCCC[C@H]1C(=O)N[C@H](CC(=O)N[C@@H](CCC(=O)O)CC(=O)O)Cc1c[nH]c2ccccc12)NC(=O)[C@@H]1CNCC[C@H]1N	none (no result: NPC1 promoter act, ELG1 genotoxic, FLuc modulator, Rab9 prom act, ELG1 DNA repair)
CC(C)c1nn2c(=O)cc(COC(=O)c3ccc(NC(=O)C4CCCCC4)cc3)nc2s1	none (no result: NPC1 promoter act, SMN2 splice enh, ELG1 genotoxic, Rab9 prom act, ELG1 DNA repair)
O=C(Nc1cccc(Oc2ccc(C(=O)O)c(C(=O)O)c2)c1)c1ccc(-c2ccccc2)cc1	FLuc modulator 1.7µM (no result: SMN2 splice enh)
CN(C)c1ccc(CNC(=O)c2ccccc2NC(=O)c2nsc3ccccc23)cc1	none (no result: NPC1 promoter act, SMN2 splice enh, ELG1 genotoxic, Rab9 prom act, ELG1 DNA repair)
C=CCn1c(SCc2c(C)noc2C)nc2sc3c(c2c1=O)CCCCC3	ELG1 DNA repair inconclusive (no result: SMN2 splice enh)
COc1ccc(C(=O)Nc2cccc3ccccc23)cc1	NPC1 promoter act inconclusive, FLuc modulator 19µM, Rab9 prom act inconclusive, ELG1 DNA repair inconclusive (no result: SMN2 splice enh)
Cc1ccc(NC(=O)C2CCCN(c3nnc(-n4c(C)ccc4C)s3)C2)c(C)c1 (stereo not given)	none (no result: NPC1 promoter act, ELG1 genotoxic, Rab9 prom act, ELG1 DNA repair)
O=C(c1ccco1)N(CCCN1CCOCC1)c1nc(-c2ccc(F)cc2)cs1	ELG1 DNA repair 9.2µM
CCOc1ccc(NC(=O)Nc2nnc(N3CCCCC3C)s2)cc1 (stereo not given)	none (no result: NPC1 promoter act, SMN2 splice enh, ELG1 genotoxic, Rab9 prom act, ELG1 DNA repair)
O=[N+]([O-])c1ccc(Cl)c(S(=O)(=O)Nc2cccc(-c3ccc(N4CCCC4)nn3)c2)c1	FLuc modulator 15µM, ELG1 DNA repair inconclusive (no result: SMN2 splice enh)
c1cc(-c2nc3cc(Cc4ccc5oc(-c6ccncc6)nc5c4)ccc3o2)ccn1	none
CC(=O)c1cccc(NC(=O)c2ccc(N(C)S(C)(=O)=O)cc2)c1	FLuc modulator inconclusive
CSc1ccc(CN2CCN(C(=O)CC(C)C)CC2)cc1	ELG1 DNA repair inconclusive (no result: SMN2 splice enh)
C=CCOc1ccc(-c2nc3c(c(=O)[nH]c(=O)n3CCC)n2CCCC)cc1	none (no result: SMN2 splice enh)
CCCN1C(=O)c2cc(C(=O)Nc3cccc(C(C)=O)c3)ccc2C1Nc1cccc(C(C)=O)c1 (stereo not given)	ELG1 DNA repair 16µM (no result: SMN2 splice enh)
Cc1ccc(NC(=O)CSc2nnc(C)c(=O)n2N)cc1Cl	none (no result: SMN2 splice enh)
Cc1ccc(C2Nc3ccccc3-c3nc4ccccc4n32)o1 (stereo not given)	NPC1 promoter act inconclusive, SMN2 splice enh 11.2µM, ELG1 genotoxic inconclusive, FLuc modulator 10.7µM, Rab9 prom act inconclusive, ELG1 DNA repair inconclusive
CCOc1ccc(OCC)c(NC(=O)CCc2c(C)nc3c(c2C)c(=O)n(C)c(=O)n3C)c1	none (no result: NPC1 promoter act, ELG1 genotoxic, Rab9 prom act, ELG1 DNA repair)
CCn1c(C)c(C)c2cc(C(=O)NC3CCCCCC3)ccc21	FLuc modulator 12µM, Rab9 prom act inconclusive (no result: SMN2 splice enh)

High-throughput results from PubChem BioAssay.
